# Source: PubChem BioAssay (NCATS)
# Where “and” joins values, the source holds several entries; their conditions need not be identical. Equal entries are not always repeated. Records with an inconclusive call do not appear. A number with no mark means an inactive call. Calls of active or inactive are those of the source. Calls follow the shape of the dose curve; as a rule, active = well fitted curve in the direction sought with a large enough effect; inconclusive = small, poorly fitted or top-dose-only effect, or another doubt; inactive = no such curve, though single readings can be large; an effect the other way counts as inactive or inconclusive.
# What was measured:
# [1] = target: Cellular tumor antigen p53 (Homo sapiens) (UniProt P04637); assay: Primary qHTS for small molecule compounds that upregulate eGFP-tagged delta133p53alpha (in N-terminal) cells. (AID 2060322); conditions: NCI-H358 eGFP-delta133p53alpha fluorescence, 24 h; activation: active compounds read high; also: nearly all actives have a fitted effect of over 75% in size;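 as to activation: cells pre-induced with doxycycline then dosed without doxycycline; series mostly up to about 56 µM; 0% = DMSO vehicle and 100% = reference activator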
# Sequence of Cellular tumor antigen p53 (Homo sapiens) (P04637 whole entry, looked up): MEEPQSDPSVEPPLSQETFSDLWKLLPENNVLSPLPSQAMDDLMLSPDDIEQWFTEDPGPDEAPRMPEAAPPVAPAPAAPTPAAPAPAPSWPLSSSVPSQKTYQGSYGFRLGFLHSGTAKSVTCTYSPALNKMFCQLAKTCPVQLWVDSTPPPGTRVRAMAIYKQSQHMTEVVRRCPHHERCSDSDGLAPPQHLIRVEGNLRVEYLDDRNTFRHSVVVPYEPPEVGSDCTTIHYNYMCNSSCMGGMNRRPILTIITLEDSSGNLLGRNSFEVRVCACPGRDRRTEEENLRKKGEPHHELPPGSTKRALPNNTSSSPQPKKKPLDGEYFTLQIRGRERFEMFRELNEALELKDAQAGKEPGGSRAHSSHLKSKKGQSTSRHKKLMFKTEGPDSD
# In short: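 NCI-H358 cells pre-induced 24 h with 10 ng/ml doxycycline for eGFP-delta133p53alpha, plated dox-free and exposed 24 h at 37C to titrated compounds. Fixed, Hoechst-stained; gated GFP peak intensity by laser scanning cytometry, normalized to DMSO (0%) and 57.5 uM 5-azacytidine (100%).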
# [2] = BET inhibitor-based combinations targeting novel dependencies in MECOM-rearranged (r) AML: MV-4-11 cell line (AID 2202233); also: nearly all actives have a fitted effect of over 45% in size
# In short: (§1)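 Cells at 500/well were exposed for 48 hr to MIPE v5.0 drugs as 11-point dose curves. Viability was read by CellTiter-Glo luminescence and normalized to DMSO and empty-well controls. Activity was expressed as AUC and per-cell-line Z-AUC.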
# [3] = BET inhibitor-based combinations targeting novel dependencies in MECOM-rearranged (r) AML: HNT-34 cell line (AID 2202234); also: nearly all actives have a fitted effect of over 35% in size
# In short: as §1
# [4] = BET inhibitor-based combinations targeting novel dependencies in MECOM-rearranged (r) AML: UCSD-AML1 cell line (AID 2202235); also: nearly all actives have a fitted effect of over 40% in size
# In short: as §1
# [5] = BET inhibitor-based combinations targeting novel dependencies in MECOM-rearranged (r) AML: OCI-AML3 cell line (AID 2202232); conditions: Potency: OCI-AML3 viability; also: nearly all actives have a fitted effect of over 35% in size
# In short: (§2)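 AML cell lines seeded at 500 cells/well, treated with 11-point dose curves for 48 h. Viability by CellTiter-Glo luminescence, normalised to DMSO and empty wells; activity expressed as AUC and per-cell-line Z-transformed AUC.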
# [6] = BET inhibitor-based combinations targeting novel dependencies in MECOM-rearranged (r) AML: AML-191 cell line (AID 2202236; also: nearly all actives have a fitted effect of over 35% in size)
# In short: as §2
# [7] = BET inhibitor-based combinations targeting novel dependencies in MECOM-rearranged (r) AML: AML-194 cell line (AID 2202237; also: nearly all actives have a fitted effect of over 40% in size)
# In short: as §2
# Potency is read from the fitted curve at half-maximal effect.
Structure (SMILES),activation [1],Potency [2],Potency [3],Potency [4],Potency [5],Potency [6],Potency [7],Potency [1]
COc1cc2ncnc(Nc3cc(Br)c(O)c(Br)c3)c2cc1OC,26.5%,7.42 µM (active),18.6 µM (active),26.3 µM (active),,,,
Nc1nc(=O)n([C@H]2C[C@H](O)[C@@H](CO)O2)cc1F,-4.59%,0.0148 µM (active),,,0.132 µM (active),0.186 µM (active),0.742 µM (active),
CCn1c(-c2nonc2N)nc2cnc(Oc3cccc(NC(=O)c4ccc(OCCN5CCOCC5)cc4)c3)cc21,-20.5%,0.332 µM (active),,,,,,
Nc1ncnc2c1ncn2[C@@H]1O[C@H](CO)[C@@H](O)[C@@H]1O,23.2%,inactive,,,inactive,inactive,inactive,
COC(=O)[C@H](c1ccccc1Cl)N1CCc2sccc2C1,12.2%,,inactive,inactive,inactive,inactive,inactive,
O=C(Cc1cccc(OC(F)(F)F)c1)Nc1ccc(CCCCc2nnc(NC(=O)Cc3ccccn3)s2)nn1,7.71%,,,0.0209 µM (active),inactive,0.118 µM (active),,
CN1c2cc(O)c(N=NC(N)=O)cc2CC1S(=O)(=O)O (stereo unspecified),16.4%,,,,inactive,inactive,inactive,
CC(S)C(=O)NCC(=O)O (stereo unspecified),9.72%,,inactive,inactive,8.33 µM (active),,inactive,
O=C(Nc1c(Cl)cncc1Cl)c1ccc(OC(F)F)c(OCC2CC2)c1,-4.21%,,inactive,inactive,inactive,inactive,inactive,
COc1cccc2c1CCCC2CCCN1CCN(C2CCCCC2)CC1 (stereo unspecified),0.872%,16.6 µM (active),,,11.8 µM (active),5.9 µM (active),inactive,
CC(C)(C)OC(=O)CN(Cc1ccc(Cl)cc1)Cc1ccc([N+](=O)[O-])s1,-41.8%,18.6 µM (active),,inactive,7.42 µM (active),inactive,inactive,
O=C(O)[C@H](Cc1c[nH]c2ccccc12)N1C(=O)c2ccccc2C1=O,-29%,inactive,,3.32 µM (active),inactive,inactive,inactive,
O=c1c(-n2ccnn2)c[nH]n1-c1cc(N2CCOCC2)ncn1,44.9%,20.9 µM (active),,,,,,
CC(C)(C)c1cnc(CSc2cnc(NC(=O)C3CCNCC3)s2)o1,,,0.235 µM (active),,0.372 µM (active),0.742 µM (active),0.742 µM (active),0.968 µM (active)
CCOC(=O)N1c2ccc(C(F)(F)F)cc2[C@@H](N(Cc2cc(C(F)(F)F)cc(C(F)(F)F)c2)C(=O)OC)C[C@H]1CC,-8.39%,,inactive,inactive,4.68 µM (active),inactive,inactive,
O=c1c(O)c(-c2ccc(O)c(O)c2)oc2cc(O)ccc12,-6.9%,2.63 µM (active),,,,,,
NS(=O)(=O)c1ccc(NC2=CC(=O)c3ccccc3C2=O)cc1,4.73%,0.833 µM (active),,inactive,5.25 µM (active),4.68 µM (active),inactive,
CC(=O)Oc1ccccc1C(=O)Nc1ncc([N+](=O)[O-])s1,-2.09% and 33.3%,,,,18.6 µM (active),20.9 µM (active),,
CCN(CC)CCCCNc1nc2cc(Cl)c(Cl)cc2nc1-c1ccc(-c2cccs2)s1,,,,,20.9 µM (active),26.3 µM (active),,6.85 µM (active)
O=C(Nc1ccccc1Br)N[C@@H]1CCN(c2ccc(C(F)(F)F)cn2)C1,10.1%,inactive,inactive,inactive,,inactive,inactive,
CN1CCC(=C2c3ccccc3CCc3sccc32)CC1,-15.1% and 66.1%,33.2 µM (active),,,,,,
O=C(O)CCNC(=O)c1ccc(N=Nc2ccc(O)c(C(=O)O)c2)cc1,-19.8% and -1.86%,inactive,inactive,inactive,,inactive,inactive,
COc1cc2ncnc(Nc3cccc(Br)c3)c2cc1OC,29.9%,9.34 µM (active),9.34 µM (active),20.9 µM (active),,20.9 µM (active),,
COc1cc(C(C)C)c(Oc2cnc(NC(CO)CO)nc2N)cc1I,-13.5%,,,inactive,inactive,inactive,inactive,
OC[C@H](Cc1ccccc1)Nc1nc(Oc2ccc3c(c2)CCC3)nc2c1ncn2Cc1ccc(-c2ccccc2)cc1,-44.8%,,7.42 µM (active),4.68 µM (active),8.33 µM (active),,,
COc1ccc(-c2cc(=O)c3c(O)cc(O)cc3o2)cc1O,29.3%,5.25 µM (active),,,,,,
COc1cccc([C@@H](C)NCCCc2ccccc2Cl)c1,-21.4%,,,,16.6 µM (active),,23.5 µM (active),
O=C(O)Cc1cccc(OCCCN(Cc2cccc(C(F)(F)F)c2Cl)CC(c2ccccc2)c2ccccc2)c1,4.75%,20.9 µM (active),,,,,,
N#CC1(c2ccc(NC(=O)c3cccnc3NCc3ccncc3)cc2)CCCC1,-7.07%,14.8 µM (active),,inactive,inactive,,inactive,
O=C(Nc1nnc(-c2ccco2)o1)c1cc(-c2ccccc2)nc2ccccc12,-15%,20.9 µM (active),,8.33 µM (active),14.8 µM (active),11.8 µM (active),13.2 µM (active),
